Source: PubChem
This is a sample that favours compounds with a hit; in the whole collection about 21% have one here.
NS1 inh – qHTS Assay for Inhibitors of Influenza NS1 Protein Function | Potency, µM (highest dose often 46.1 µM), without a hit: top-dose activity, positive = more growth | 0.4% of 270,000 active; calls by dose curve; note: potency is the fitted concentration of half-maximal effect; actives are rising curves; nearly all actives have a fitted effect of over 50% in size
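Recovery from NS1-induced slow growth read by OD600 in budding yeast switched to galactose assay medium (pH 6.0, -URA) at 1:100 dilution. Compound 23 nl per well; the matching strain lacking NS1 serves as control.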
Pf growth 96h – Primary qHTS for delayed death inhibitors of the malarial parasite plastid, 96 hour incubation; 6.9% of 320,000 active; AID 504834, 2011; P. falciparum luciferase reporter growth, 96 h; Potency, µM (doses to about 28.7 µM), for the others: top-dose activity change, negative = inhibition, hits mostly inhibitors; note: potency is the fitted concentration of half-maximal effect; % is set by controls: 0 for no effect and ±100 for the full control effect
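Luminescence readout: decreased luciferase signal marks inhibited growth of reporter-expressing P. falciparum in infected red cells (2% hematocrit, 0.05% parasitemia final), exposed to compound two generations (96 h, 37 C, 5% CO2).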
Sm TGR block – qHTS Assay for the Inhibitors of Schistosoma Mansoni Peroxiredoxins. AID 485364, 2010. purified TGR, DTNB reduction, TNB absorbance 405 nm. Schistosoma mansoni thioredoxin glutathione reductase (TGR), Q962Y6. Potency, µM (series often up to 114 µM), for inactives: at the highest dose activity change, negative = inhibition, usual class: inhibitors. 3% of 360,000 active; note: potency is the fitted concentration of half-maximal effect; % is set by controls: 0 for no effect and ±100 for the full control effect; nearly all actives have a fitted effect of over 60% in size
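TGR 20 nM + NADPH 100 uM (dispensed conc.), cpd preinc 15 min RT; start with NADPH (500 uM addition) then DTNB (15 mM addition). Kinetic TNB absorbance, 405 nm filter. Four-parameter Hill fit across titration.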
Shiga inhibitor – A qHTS for Small Molecule Inhibitors of Shiga Toxin | 9.2% of 290,000 active | inhibition, % at 38.7 µM | Vero cells, Shiga toxin protein synthesis inhibition reporter; in the data active = inhibition mostly above about 28%, no sharp cut-off; inactive = mostly below about 43%; note: 0% is about no effect
Cycloheximide cs – Cycloheximide Counterscreen for Small Molecule Inhibitors of Shiga Toxin; cell reporter, cycloheximide protein synthesis inhibition counterscreen; max response, %; 12% of 300,000 active; AID 2314, 2010; in the data active = max response mostly above about 13%, no sharp cut-off; inactive = mostly below about 14%; note: read at 38.3 µM for the half of the compounds with a filed dose; 0% is about no effect
Pf growth 48h – Primary qHTS for delayed death inhibitors of the malarial parasite plastid, 48 hour incubation. AID 504832, 2011. 5.9% of 310,000 active. Potency, µM (series often up to 28.7 µM), for the others: at the highest dose activity change, negative = inhibition, usual class: inhibitors. P. falciparum luciferase growth in erythrocytes, 48 h; note: potency is the fitted concentration of half-maximal effect; % is set by controls: 0 for no effect and ±100 for the full control effect
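First compound was added to culture medium, then infected red cells at 0.1% parasitemia and 2% hematocrit (final). After incubation at 37 C under 5% CO2, luciferase detection reagent was dispensed and light output recorded.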
An asterisk follows results filed as active; u = inconclusive; x = no result shown; + = active, no number; [ ] = another dose, or the depositor's remark. Unless noted, calls come from the whole dose curve; as a rule, active = well fitted curve in the direction sought with a large enough effect; inconclusive = small, poorly fitted or top-dose-only effect, or another doubt; inactive = no such curve, though single readings can be large; an effect the other way counts as inactive or inconclusive.

SMILES	NS1 inh	Pf growth 96h	Sm TGR block	Shiga inhibitor	Cycloheximide cs	Pf growth 48h
CC(=O)Oc1ccc(N2C(=O)CC(N3CCOCC3)C2=O)cc1 (configuration not stated)	5.4%	x	22.4µM*	-6.3	-4.7	-7.7%
CCCCc1nnc(SC(C)C(=O)Nc2nccs2)n1C (configuration not stated)	8.8%	-6.7%	-26.2%	-5.3	-3.5	u
COC(=O)c1sccc1S(=O)(=O)N1CCN(c2cccc(C)c2C)CC1	x	x	-5.5%	x	x	x
CC(C)c1ccc(S(=O)(=O)N2CCN(CC(=O)c3ccc(O)c(O)c3)CC2)cc1	-2.6%	-26.1%	25.1µM*	12.6	-5.0	-38.2%
CC(C)(C)NC(=O)C(OC(=O)Cn1nnc(-c2ccc(F)cc2)n1)c1ccncc1 (configuration not stated)	-16.9%	9.28µM*	-15.4%	2.7	-4.5	17.5%
CCOc1ccc(C(=O)C[n+]2cccc3cc(C)ccc32)cc1	6.2%	7.1%	-6.0%	-0.4	-3.1	8.28µM*
O=C(CN1CCN(C2CCCCC2)CC1)c1c[nH]c2ccccc12	9.5%	u	-3.3%	-1.6	2.9	19.4%
CC(C)NC(=O)CSc1nnc2sc3ccccc3n12	5.2%	-3.5%	0.0%	24.0	26.8*	40.3%
Cc1cccc(NC(=O)Nc2nnc(N3CCCCC3C)s2)c1C (configuration not stated)	-0.8%	2.08µM*	0.0%	-11.9	-5.4	x
Cc1ccc(CN2CCc3c(OCC(=O)Nc4cccc(C)c4C)cccc3C2=O)cc1	18.8%	u	-5.1%	-4.9	0.9	u
Cc1cccc(NC(=O)CSC2=Nc3ccccc3C3=NC(CC(=O)NCc4cccs4)C(=O)N23)c1 (configuration not stated)	x	x	5.3%	x	x	x
O=C(NCc1ccccn1)c1nc(Cn2cc([N+](=O)[O-])cn2)no1	-28.3%	u	4.7%	-15.3	-3.9	u
C=CCNc1ncnc2c1cnn2-c1cccc(C)c1	-128.2%	-0.3%	-1.7%	+	34.3*	175.4%
CCOC(=O)C1CCN(C(=O)c2cc3ccccc3oc2=O)CC1	x	0.9%	-1.9%	19.1	3.8	35.7%
COc1ccc(-n2ccnc2SCC(=O)Nc2cc(C)on2)cc1	-7.5%	4.6%	-16.0%	-7.6	-1.1	3.3%
COc1cccc(C2=CC(=O)CC(C)(C)C2)c1	x	36.5%	-14.9%	x	x	41.6%
O=C(c1csc(Nc2ccccc2Cl)n1)N1CCCC1	-43.1%	2.33µM*	-9.5%	108.1*	53.4*	21.0%
Cc1[nH]c2ccccc2c1C1=CCNCC1	u	-31.1%	-14.8%	-7.9	11.9	3.29µM*
Cc1ncc([N+](=O)[O-])n1CCOC(=O)NC(Nc1ccc(F)cc1)C(Cl)(Cl)Cl (configuration not stated)	-1.2%	6.57µM*	-25.3%	-4.1	-2.6	8.28µM*
COc1ccc2ccccc2c1CNC(=O)CC1C(=O)NCCN1CC(C)(C)C (configuration not stated)	3.5%	-28.2%	-34.9%	14.8	-1.5	u
COc1ccc(C(=O)NNC(=O)c2ccccn2)cc1	-27.2%	113.2%	1.4%	-22.7	-11.3	-69.1%
CC(=O)N(c1nnc(-c2ccc(C)cc2)s1)C1CCCC1	21.6%	u	u	26.1*	28.3*	40.7%
Fc1ccc(-c2nnc(CN3CCN(c4ccccn4)CC3)o2)cc1	x	x	3.6%	x	x	x
O=C(Nc1ccc2c(c1)C(=O)N(c1ccccc1)C2=O)C1CCCO1 (configuration not stated)	-6.4%	32.9%	-20.6%	32.8*	31.9*	14.9%
O=C(CC(Sc1ccccc1)c1cccs1)c1ccco1 (configuration not stated)	-15.7%	80.4%	-23.0%	56.6*	25.7*	-8.5%
SMILES	NS1 inh	Pf growth 96h	Sm TGR block	Shiga inhibitor	Cycloheximide cs	Pf growth 48h
CC(=O)c1c(C)[nH]c(C(=O)CSc2nnc(-c3cccs3)n2Cc2ccccc2)c1C	u	x	-25.7%	-22.7	-0.4	9.28µM*
COc1cc(OC)c2c(C)cc(=O)oc2c1C(CCN1CCCC(C)C1)c1ccc(N(C)C)cc1 (configuration not stated)	x	x	x	4.6	-4.8	x
CCNC(=S)N/N=C(\C)c1ccc(N2CCOCC2)cc1	-2.9%	-22.8%	-27.6%	12.4	-1.1	3.2%
Cc1cccc(NC(=O)c2ccoc2C)n1	-5.7%	x	-31.1%	83.7*	29.0*	98.5%
O=C(CN1C(=O)C(c2ccccc2)Oc2cccnc21)NCc1ccccc1F (configuration not stated)	4.4%	9.28µM*	-3.2%	8.6	16.7	u
Clc1ccc(OCc2nc(-c3ccccn3)n[nH]2)cc1	-78.1%	x	3.1%	20.8*	40.3*	-1.7%
O=C1CC(N2CCN(c3ccccc3)CC2)C(=O)N1c1ccc2c(c1)OCO2 (configuration not stated)	5.0%	380.1%	-16.5%	-7.7	-2.3	16.2%
Nc1nc(CN2CCCCCC2)nc(Nc2ccccc2)n1	14.7%	u	8.1%	-5.3	-0.7	3.6%
COc1ccc(N(CC(=O)NCc2ccccc2Cl)S(=O)(=O)c2c(C)nn(C)c2C)cc1	x	x	0.2%	x	x	x
COc1ccc(S(=O)(=O)N2CCN(S(=O)(=O)c3ccc(C(F)(F)F)cc3)CC2)cc1C	0.3%	11.7µM*	-30.9%	-17.8	-3.7	1.1%
O=C(Cc1ccccc1)NNC1CC(=O)N(c2ccc(Cl)cc2)C1=O (configuration not stated)	5.4%	11.8%	x	18.5	2.4	4.6%
CC(C(=O)OCC(=O)N(C)C1(C#N)CCCCC1)N1C(=O)c2ccccc2C1=O (configuration not stated)	x	-1.2%	0.6%	x	x	-13.2%
Cc1ccc(O)c(-c2cc(C(F)(F)C(F)F)nc(-c3ccccc3)n2)c1	u	8.28µM*	8.1%	-9.1	-2.2	u
COc1ccc(C(=O)Nc2cc3c4c(c2)CC(=O)N4CCC3)cc1	x	-4.3%	-10.2%	x	x	-7.0%
CC(=N)c1c(O)c2ccccc2oc1=O	-64.5%	43.9%	11.7%	53.1*	25.6*	53.4%
COc1ccc(-n2nc3c(c2NC(=O)C(C)Cl)CSC3)cc1 (configuration not stated)	3.8%	-18.1%	-24.2%	-3.8	-3.0	-4.1%
Cn1c(=O)n(C)c2cc(N3CCOCC3)c(NC(=O)c3c(F)cccc3F)cc21	x	x	-6.4%	x	x	x
COc1cccc(O)c1CN1CCCC(C(=O)c2ccccc2SC)C1 (configuration not stated)	-1.6%	-0.4%	-4.0%	-4.8	-1.6	u
COc1ccc(CC(=O)NCC(c2ccc(N(C)C)cc2)N2CCOCC2)cc1 (configuration not stated)	x	x	-2.0%	x	x	x
Nc1nc(Cl)nc2c1ncn2[C@@H]1O[C@H](COP(=O)(O)OP(=O)(O)OP(=O)(O)O)[C@H](O)[C@H]1O	-6.2%	x	x	x	x	x
CCc1cc2c(nc1CC)CCN(CC/C(C)=N/O[C@@H](C)c1cc(-c3c(C)cc(C)cc3C)no1)C2	-72.1%	7.38µM*	-15.4%	-13.7	1.0	u
COc1ccc(-c2cn[nH]c2-c2ccc(OCc3ccc([N+](=O)[O-])cc3)cc2O)cc1	12.9%	u	-0.8%	-1.3	2.1	13.1µM*
COc1ccccc1Nc1ncnc2sccc12	4.8%	5.9%	0.0%	-2.9	3.4	-1.2%
O=[N+]([O-])c1ccc(C2=Nc3cc(Cl)ccc3OC2)cc1	-5.5%	-11.9%	-18.1%	62.1*	12.1	u
COc1ccc(-n2ncc(Cl)c(Cl)c2=O)cc1	x	33.9%	u	32.4	1.5	11.1%
